# HCMV antiviral: blocks human cytomegalovirus replication; HFF cells, HCMV-luciferase reporter, 72 h; active compounds read low; activity change, negative = inhibition, % at 57.5 µM; 410,000 compounds, 4.5% hits; AID 1259415; in the data active = activity change below about -60%; inconclusive = no clear call, values can overlap the other calls; inactive = above about -39%
#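 Compounds were evaluated in HFFs infected with an HCMV luciferase reporter virus (MOI 1 PFU/cell). Luciferase in lysates collected 72 h post infection served as the replication measure.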
# Vaccinia Venus: vaccinia inhibition (Venus reporter) | Vaccinia virus Venus reporter expression, fluorescence | Potency, µM (doses to about 36.5 µM), usual class: inhibitors | 330,000 compounds, 0.46% hits | AID 720580; calls by dose curve; tested in A549 cells; note: nearly all actives have a fitted effect of over 30% in size
# Marburg entry inh: inhibitors of Marburg virus binding or cell entry; Marburg virus pseudotyped entry inhibition, cell reporter; Potency, µM (highest dose often 37.8 µM), most hits filed as inhibitors; 300,000 compounds, 1.8% hits; AID 540276; calls by dose curve; tested in HEK293 cells
# Vaccinia mCherry: inhibitors of vaccinia virus infection (mCherry reporter signal). Potency, µM (highest dose often 36.5 µM), usual class: inhibitors. Vaccinia virus mCherry reporter infection, fluorescence. 310,000 compounds, 0.63% hits; calls by dose curve; tested in A549 cells; note: nearly all actives have a fitted effect of over 35% in size
# HCV inh: HCV inhibition. Huh7.5.1 HCVcc-Cre infection, luciferase reporter, 44 h. AID 651820. 340,000 compounds, 3.4% hits. Potency, µM (titrated, usually from 41.8 µM), most hits filed as inhibitors; active = well fitted inhibition curve with a large enough effect; inconclusive = small, poorly fitted or top-dose-only effect, or another doubt; inactive = no such curve, though single readings can be large or run the other way
#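 Cells (1,000/well) were plated 4 h before compound, then infected with HCVcc-Cre virus (~0.5 moi). After 44 h further culture, infection was read as luciferase luminescence following a 15 min substrate incubation at room temperature.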
# LASV entry inh: blocks Lassa virus binding to or entry into cells; 300,000 compounds, 1.2% hits; Potency, µM (titrated, usually from 37.9 µM), actives largely listed as inhibitors; Lassa virus pseudotype entry inhibition, cell reporter; calls by dose curve; tested in HEK293 cells; note: nearly all actives have a fitted effect of over 50% in size
# Hits are given with their value; n = inactive; u = inconclusive; x = not tested or not shown; ! = not confirmed by another sample; [ ] = another dose, or the depositor's remark. A selection: hits, their analogues and other compounds. The true share with any hit is near 7.8%.
SMILES,HCMV antiviral,Vaccinia Venus,Marburg entry inh,Vaccinia mCherry,HCV inh,LASV entry inh
O=c1[nH]sc2cc(F)ccc12,-98,n,u,n,u,n
O=C1N=C(N2CCc3ccccc3C2)S/C1=C\c1cccc(O)c1,n,n,n,n,n,21µM
COc1ccccc1NC(=O)CSC1=Nc2ccccc2N=C(c2ccc(F)cc2)C1,n,n,x,n,x,n
CN1CCN(c2ccc(C(CC(N)=O)NC(=O)c3ccccc3)cc2[N+](=O)[O-])CC1 (stereo not given),-62,n,x,n,n,x
COc1ccc(C(=O)NCCCn2ccnc2)cc1[N+](=O)[O-],n,x,x,x,n,x
C=CCn1c(SCC(=O)O)nc2sc(CC)cc2c1=O,n,n,n,n,n,n
CCC(C)n1cnc2c(c1=O)c1nc3ccccc3nc1n2Cc1ccc(OC)cc1 (stereo not given),-75.2,n,n,n,u,n
CC(C)C[C@H](NC(=O)c1[nH]cnc1C(=O)Nc1ccccc1)C(=O)OC(C)(C)C,-102,u,x,n,n,x
CCOc1ccccc1N1CC(c2nc3ccccc3n2CCOc2ccc(OC)cc2)CC1=O (stereo not given),n,n,n,n,x,n
CCc1ccc(-c2csc3ncn(CC)c(=O)c23)cc1,n,n,x,n,n,x
C=CCNc1ccc2c(c1)OC[C@@H](CC(C)C)NS2(=O)=O,n,x,x,x,x,n
COc1ccc2cc(Br)ccc2c1CC(=O)NC(C)C,u,n,u,n,n,n
FC(F)(F)Oc1ccc(Nc2cc3[nH]c(-c4ccccc4)cc3cn2)cc1,n,x,x,x,x,x
COc1ccc(/C=N/NC(=O)c2cccc([N+](=O)[O-])c2)cc1OS(=O)(=O)c1ccc(C)cc1,n,x,u,x,n,n
CCOc1cc(/C=N\Nc2ncc(F)c(N3CCOCC3)n2)ccc1Oc1nc(Cl)ncc1F,-73,n,u,n,10µM,u
Cc1cc(NC(=O)NC(=O)c2ccccc2NC(=O)CN)ccc1Oc1ncc(Br)cn1,-84,u,u,n,u,n
COc1cccc(CN2CCCC(c3nc(C)ncc3-c3ccc(F)cc3)C2)c1OC (stereo not given),x,n,x,n,x,x
CCN(CC)c1cc(C)c2cc(NC(=O)c3ccccc3OC)ccc2n1,-60,u,u,n,10µM,u
CSc1ccc(-c2nc3ncccn3c2Nc2ccc(C)c(C)c2)cc1,n,n,u,n,x,n
Cc1csc2nc(CCNS(=O)(=O)c3ccccc3)cn12,n,n,x,n,x,n
COc1cccc(CN(CC(=O)NC2CCCC2)C(=O)CCC(=O)Nc2cc(C)on2)c1,-81,n,n,n,n,n
CC(=O)N1CCN(c2ccc(NC(=O)COc3ccc(Cl)cc3Cl)cc2)CC1,-64,x,n,x,u,n
CCN1C(=O)[C@@H]2[C@H]3[C@H](O)[C@H](O)CC(=NOCC[C@@H]4C=C[C@H](OC(C)=O)[C@@H](COC(C)=O)O4)[C@@H]3CC[C@H]2C1=O,x,x,n,x,x,x
CCOC(=O)c1c(C)n(-c2ccccc2)c2ccc(OC(=O)c3ccccc3NC(=O)C(C)(C)C)cc12,-94,n,x,n,x,n
CC[C@]12c3[nH]c4ccc(Cl)cc4c3CCN1C(=O)[C@@H](CC(=O)NCC13CC4CC(CC(C4)C1)C3)C[C@@H]2C(=O)N1CCN(C(=O)c2ccco2)CC1,-106,14µM,x,11µM,u,x
SMILES,HCMV antiviral,Vaccinia Venus,Marburg entry inh,Vaccinia mCherry,HCV inh,LASV entry inh
COc1ccc(CNC(=O)C(c2ccncc2)N(C(=O)Cc2cccs2)c2ccccc2)cc1 (stereo not given),n,n,u,n,n,n
Nc1cc2nc3ccccc3oc-2cc1=O,-91,u,x,u,n,x
Nc1nc(CCl)nc(Nc2ccccc2)n1,-91,x,x,x,u,x
O=C(C1CCC(CNS(=O)(=O)c2ccccc2)CC1)N1CCCCC1 (stereo not given),n,n,n,n,n,u
COc1cc(C2c3c(oc4ccccc4c3=O)C(=O)N2c2nncs2)cc(OC)c1OC (stereo not given),n,n,n,n,x,u
NC(=S)N/N=C/c1ccc2c(c1)OCCO2,n,10µM,n,11µM,n,u
CCOC(=O)/C=C/C(=O)Nc1ccccc1-c1ccccc1NC(=O)/C=C/C(=O)OCC,-98.0,n,u,n,12.6µM,12.6µM
C[N+]1(C)CCO[C@@](O)(c2ccc(-c3ccc([C@]4(O)C[N+](C)(C)CCO4)cc3)cc2)C1,x,x,n,x,x,x
COc1ccc(OC2CCN(S(=O)(=O)c3cccc(F)c3)CC2)cc1,-97,n,n,n,u,n
CC1(C(=O)NCCc2c[nH]c3ccccc23)CCN1Cc1csc2ccccc12 (stereo not given),n,n,x,n,x,x
COc1ccc(Nc2nc(-c3ccccc3)c3cc(Br)ccc3n2)cc1,-61,n,x,n,x,n
Cc1c(Cc2ccc3c(c2)OCO3)sc(NC(=O)C(C)(C)C)c1C#N,n,n,x,n,11.2µM,x
O=C(NC1CCC1)O[C@H]1CC[C@@]23CCCN2C(=O)CCC[C@H]3[C@H]1Cc1ccccc1,n,x,x,x,x,x
O=C(Cc1cccc(NC(=O)C2CCCN(C(=O)CCc3ccccc3)C2)c1)Nc1cccc(C(=O)N2CCCCC2)c1 (stereo not given),n,n,x,n,4.47µM,x
CN(C)c1nc(OCCNC(=O)Nc2ccccc2)nc(N2CCOCC2)n1,n,n,n,n,u,x
O=C(CN1C(=O)c2ccccc2S1(=O)=O)NCc1c(F)cccc1F,n,n,n,n,n,n
COc1cc(NC(=O)CSc2ncccc2C(=O)OC(C)C)cc(OC)c1,-108!,n,n,n,u,n
Cc1cc(C(=O)NCc2cc(F)cc3c2OCOC3)nn1C,n,n[7.34 µM],n,n[7.34 µM],n,n
CC(C)=CCCC(C)=CCN1C(=O)[C@]2(O[C@H](COc3ccccc3)CC3=CCCC32)c2c(Br)cccc21 (stereo not given in full),x,x,n,x,x,x
CCN(Cc1ccccc1)S(=O)(=O)c1ccc(C(=O)N(CCCN(C)C)c2nc3ccc(F)cc3s2)cc1,-80,n,u,n,u,u
CCN(CC)CCNC(=O)c1cc2c(=O)n(CC)c3ccccc3c2s1,n,n,n,n,u,n
COc1ccc(S(=O)(=O)N(CC(=O)N2CCC(C)CC2)c2ccc(C)cc2)cc1,n,n,n,n,x,7.08µM
COc1ccccc1OCC(=O)NN=C(Cc1ccccc1)Cc1ccccc1,-63,n,u,n,u,n
CCOc1ccccc1NC(=O)c1ccc(OCC(=O)N2CCOCC2)c(OC)c1,u,x,x,x,n,x
O=C(CC1(O)C(=O)N(CCc2ccccc2)c2ccc(Br)cc21)c1ccccc1 (stereo not given),n,n,u,n,x,n
SMILES,HCMV antiviral,Vaccinia Venus,Marburg entry inh,Vaccinia mCherry,HCV inh,LASV entry inh
CCOC(=O)CNC(=O)CSc1ncnc2c1cnn2-c1ccc(Cl)cc1,n,n,n,n,n,n
Cc1ccc2[nH]c(C)c(CCNC(=O)c3cc4cc(Br)ccc4oc3=O)c2c1,n,n,n,n,x,n
CC(C)C[C@H]1CNC(=S)N1CC1CCCN1C[C@H](CC(C)C)N1C[C@H](Cc2ccc(O)cc2)N(CC2CCCCCC2)C1=S (stereo not given in full),-101.7,28.2µM,x,u,n,x
CC1Cc2ccccc2N1c1ncnc(N)c1[N+](=O)[O-] (stereo not given),-101,x,n,x,n,n
COc1ccc(S(=O)(=O)N2CCC(Oc3ccc(-n4cnnn4)cc3)CC2)cc1,n,n,n,n,x,n
COc1ccc(NC(=O)Cn2c(=O)n(Cc3ccccc3)c(=O)c3sc4ccccc4c32)cc1,n,n,n,n,x,n
O=C(NCCN1C(=O)S/C(=C\c2ccc(Cl)c([N+](=O)[O-])c2)C1=O)C1=COCCO1,n,n,u,n,11µM,u
COc1cccc(Cn2c(Oc3cccc(C)c3)nc3c2c(=O)n(C)c(=O)n3C)c1,n,n,u,x,11µM,u

# Assay outcomes from PubChem BioAssay.
